Test results as given in PubChem BioAssay (Tox21).
Records with an inconclusive call do not appear. Activity calls are given as the source filed them. Unless noted, calls come from the whole dose curve; as a rule, active = well fitted curve in the direction sought with a large enough effect in the repeat runs; inconclusive = weak or mixed curves; inactive = no such curve, though single readings can be large; an effect the other way counts as inactive or inconclusive.

What was measured:
[1] = qHTS assay to test for compound auto fluorescence at 535 nm (green) in HEK293 cells (AID 720680)
[2] = qHTS assay to test for compound auto fluorescence at 460 nm (blue) in HEK293 cell free culture (AID 720681)
Method in brief: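 Blue fluorescence (Ex 405/Em 460 nm, triamterene-equivalent) was read immediately after pin transfer of compound or DMSO into medium (DMEM, 10% FBS) without cells.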

[3] = qHTS assay to test for compound auto fluorescence at 590 nm (red) in HEK293 cell free culture (AID 720683)
Method in brief: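 Red-channel autofluorescence of compounds in culture medium (DMEM, 10% FBS), no cells, measured at 540/590 nm. Rose Bengal sodium is the reference fluorophore for equivalence.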

[4] = qHTS assay to test for compound auto fluorescence at 590 nm (red) in HepG2 cell free culture (AID 720684)
Method in brief: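 Steps: dispense MEM/10% FBS medium, no cells; pin compound or DMSO vehicle; read red channel, Ex/Em 540/590 nm. Output given as Rose Bengal sodium equivalents.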

[5] = qHTS assay to test for compound auto fluorescence at 460 nm (blue) in HepG2 cell free culture (AID 720685)
Method in brief: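 Compound (23 nL) or DMSO pinned into cell-free MEM with 10% FBS; blue fluorescence read at 405/460 nm excitation/emission, expressed as auto-fluorescence equivalency to triamterene.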

[6] = qHTS assay to test for compound auto fluorescence at 535 nm (green) in HepG2 cell free culture (AID 720686)
[7] = qHTS assay to test for compound auto fluorescence at 460 nm (blue) in HepG2 cells (AID 720687)
Method in brief: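 Blue-channel autofluorescence (Ex/Em 405/460 nm, triamterene-equivalent) was measured after 1 hr compound exposure at 37 C, 5% CO2. Cells were HepG2, plated overnight at 37 C in MEM plus 10% FBS.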

[8] = qHTS assay to identify small molecule antagonists of the glucocorticoid receptor (GR) signaling pathway - cell viability counter screen (AID 720693); note: nearly all actives have a fitted effect of over 55% in size
[9] = qHTS assay for identifying genotoxic compounds that show differential cytotoxicity against isogenic chicken DT40 cell lines with known DNA damage response pathways - wild type cell line (AID 743012); note: nearly all actives have a fitted effect of over 60% in size
Method in brief: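 Using parental DT40 (300 cells/well), compounds delivered in DMSO incubate 40 h at 37 C/5% CO2. CellTiter-Glo reagent then stands 30 min at room temperature, and luminescence gives cell viability.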

[10] = qHTS assay for identifying genotoxic compounds that show differential cytotoxicity against isogenic chicken DT40 cell lines with known DNA damage response pathways - Rev3 mutant cell line (AID 743014); note: nearly all actives have a fitted effect of over 55% in size
[11] = qHTS assay to identify small molecule antagonists of the androgen receptor (AR) signaling pathway - cell viability counter screen (AID 743033; note: nearly all actives have a fitted effect of over 45% in size)
[12] = molecular target: Glucocorticoid receptor (Homo sapiens) (UniProt P04150); experiment: qHTS assay to identify small molecule antagonists of the glucocorticoid receptor (GR) signaling pathway (AID 720692; active = well fitted inhibition curve with a large enough effect in the signal ratio in the repeat runs, not every such curve was filed as active; the % refers to the signal ratio)
Chain of Glucocorticoid receptor (Homo sapiens) (P04150 whole entry, looked up): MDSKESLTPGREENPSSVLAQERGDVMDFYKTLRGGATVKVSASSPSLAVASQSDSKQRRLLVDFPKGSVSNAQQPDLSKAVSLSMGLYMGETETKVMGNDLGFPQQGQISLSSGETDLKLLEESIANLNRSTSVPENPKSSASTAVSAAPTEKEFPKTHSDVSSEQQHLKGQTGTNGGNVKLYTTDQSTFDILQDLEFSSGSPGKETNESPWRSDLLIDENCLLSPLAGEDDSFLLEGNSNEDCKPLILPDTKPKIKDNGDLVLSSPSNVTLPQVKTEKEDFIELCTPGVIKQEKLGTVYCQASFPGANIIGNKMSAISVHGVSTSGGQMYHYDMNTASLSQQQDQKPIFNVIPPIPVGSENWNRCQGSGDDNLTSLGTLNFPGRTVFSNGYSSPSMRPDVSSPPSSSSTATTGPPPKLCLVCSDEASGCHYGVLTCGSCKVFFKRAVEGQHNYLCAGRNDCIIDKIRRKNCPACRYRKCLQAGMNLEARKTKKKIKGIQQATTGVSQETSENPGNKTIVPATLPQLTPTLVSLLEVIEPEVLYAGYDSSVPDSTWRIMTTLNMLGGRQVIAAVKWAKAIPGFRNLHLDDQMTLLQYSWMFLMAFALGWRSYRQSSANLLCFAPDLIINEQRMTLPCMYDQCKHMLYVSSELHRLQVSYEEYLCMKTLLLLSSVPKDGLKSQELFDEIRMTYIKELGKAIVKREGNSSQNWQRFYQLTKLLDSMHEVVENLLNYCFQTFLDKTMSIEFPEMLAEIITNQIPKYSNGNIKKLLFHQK
Method in brief: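 Dexamethasone (5 nM final) stimulated a stably integrated GRE-beta-lactamase reporter in HeLa cells during 18 h co-incubation with compounds; signal was quantified as fluorescence intensity of B/G FRET substrate after 2 h.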

[13] = qHTS assay for identifying genotoxic compounds that show differential cytotoxicity against isogenic chicken DT40 cell lines with known DNA damage response pathways - Rad54/Ku70 mutant cell line (AID 743015); note: nearly all actives have a fitted effect of over 60% in size
[14] = molecular target: Androgen receptor (Homo sapiens) (UniProt P10275); experiment: qHTS assay to identify small molecule agonists of the androgen receptor (AR) signaling pathway (AID 743036; active = well fitted activation curve with a large enough effect in the signal ratio in the repeat runs, with a control signal flat, not every such curve was filed as active; the % refers to the signal ratio)
Chain of Androgen receptor (Homo sapiens) (P10275 whole entry, looked up): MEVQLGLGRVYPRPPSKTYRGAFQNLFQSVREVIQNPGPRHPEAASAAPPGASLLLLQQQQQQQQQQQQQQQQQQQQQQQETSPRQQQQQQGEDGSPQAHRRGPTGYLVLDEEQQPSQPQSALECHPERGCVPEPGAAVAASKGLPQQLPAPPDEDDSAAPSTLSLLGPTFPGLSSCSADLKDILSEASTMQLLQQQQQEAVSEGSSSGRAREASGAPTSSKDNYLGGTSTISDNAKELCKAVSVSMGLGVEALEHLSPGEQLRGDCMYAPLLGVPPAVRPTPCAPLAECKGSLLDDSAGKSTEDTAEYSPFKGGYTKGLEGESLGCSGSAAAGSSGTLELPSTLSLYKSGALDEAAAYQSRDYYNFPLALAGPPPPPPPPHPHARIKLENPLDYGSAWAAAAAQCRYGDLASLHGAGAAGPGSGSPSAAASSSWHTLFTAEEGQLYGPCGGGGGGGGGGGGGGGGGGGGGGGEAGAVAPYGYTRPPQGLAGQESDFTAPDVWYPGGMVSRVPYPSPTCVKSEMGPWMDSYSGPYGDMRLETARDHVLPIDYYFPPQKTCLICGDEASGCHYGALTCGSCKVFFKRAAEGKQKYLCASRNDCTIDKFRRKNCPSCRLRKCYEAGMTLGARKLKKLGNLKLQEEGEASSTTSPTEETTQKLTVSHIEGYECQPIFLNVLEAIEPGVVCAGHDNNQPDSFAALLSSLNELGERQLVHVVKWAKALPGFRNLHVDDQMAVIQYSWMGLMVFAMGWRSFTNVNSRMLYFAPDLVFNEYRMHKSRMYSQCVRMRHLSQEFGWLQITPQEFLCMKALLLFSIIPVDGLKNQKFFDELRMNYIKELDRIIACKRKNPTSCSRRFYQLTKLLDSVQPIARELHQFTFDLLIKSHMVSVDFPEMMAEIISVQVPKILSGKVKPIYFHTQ
Method in brief: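 Activation was read as beta-lactamase FRET signal from LiveBLAzer B/G substrate, added for 2 h at room temperature. Before that, GeneBLAzer AR-UAS-bla GripTite (HEK293) cells had 16 h compound exposure at 37C.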

[15] = molecular target: Androgen receptor (Homo sapiens) (UniProt P10275); experiment: qHTS assay to identify small molecule agonists of the androgen receptor (AR) signaling pathway using the MDA cell line (AID 743040; note: nearly all actives have a fitted effect of over 20% in size)
Method in brief: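 Cells plated, 5 h at 37C/0% CO2; compound or DMSO pinned; 16 h at 37C; ONE-Glo added; luminescence measured after 30 min at room temperature. Reporter line: MDA-kb2 with MMTV-luciferase responsive to AR and GR.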

[16] = qHTS assay to identify small molecule antagonists of the androgen receptor (AR) signaling pathway using the MDA cell line - cell viability counter screen (AID 743041; note: nearly all actives have a fitted effect of over 45% in size)
Method in brief: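 Cells were plated at 3,000 per well and left 5 h. Compounds in DMSO were then pinned in, followed by R1881. After 16 h at 37C, CellTiter-Fluor fluorescence gave viability.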

[17] = molecular target: Androgen receptor (Homo sapiens) (UniProt P10275); experiment: qHTS assay to identify small molecule antagonists of the androgen receptor (AR) signaling pathway using the MDA cell line (AID 743042; note: nearly all actives have a fitted effect of over 55% in size)
Method in brief: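 Antagonist mode: compounds plus R1881 agonist added to MDA-kb2 AR-luc cells, incubated 16 h at 37C. Luciferase reporter luminescence quantified, with multiplexed CellTiter-Fluor readout for cell viability.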

[18] = molecular target: Glucocorticoid receptor (Homo sapiens) (UniProt P04150); experiment: qHTS assay to identify small molecule agonists of the glucocorticoid receptor (GR) signaling pathway (AID 720691; active = well fitted activation curve with a large enough effect in the signal ratio in the repeat runs, not every such curve was filed as active; the % refers to the signal ratio)
Method in brief: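 Reporter read-out: fluorescence intensity following 2 h room-temperature LiveBLAzer B/G FRET substrate loading. Prior step: GR-bla HeLa cells held 4 h, then treated 18 h at 37 C.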

[19] = qHTS assay to test for compound auto fluorescence at 535 nm (green) in HEK293 cell free culture (AID 720682)
Method in brief: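 Compounds were pin-transferred into cell-free DMEM with 10% FBS, and green fluorescence was read at excitation 485 nm and emission 535 nm. Intensities were expressed as fluorescein-equivalent values.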

[20] = molecular target: Androgen receptor (Homo sapiens) (UniProt P10275); experiment: qHTS assay to identify small molecule antagonists of the androgen receptor (AR) signaling pathway (AID 743035; active = well fitted inhibition curve with a large enough effect in the signal ratio in the repeat runs, not every such curve was filed as active; the % refers to the signal ratio)
Method in brief: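 Using qHTS, AR-UAS-bla GripTite HEK293 cells received compound, then R1881, and were cultured 16 h at 37C/5% CO2 before a 2 h room-temperature LiveBLAzer B/G FRET substrate step and fluorescence measurement.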
% is set by controls: 0 for no effect and ±100 for the full control effect.

O=C(O)CNC(=O)c1ccc(CO)o1
inactive: outcome [1] | outcome [2] | outcome [3] | outcome [4] | outcome [5] | outcome [6] | outcome [7] | outcome [8] | Potency [9] | Potency [10] | outcome [11]

O=C(O)CCSCCC(=O)O
inactive: outcome [1] | outcome [2] | outcome [3] | outcome [4] | outcome [5] | outcome [6] | outcome [7] | Potency [12] | outcome [8] | Potency [9] | Potency [13] | outcome [11] | outcome [14] | Potency [15] | Potency [16] | outcome [17]

CCOc1ccccc1OCC
inactive: outcome [1] | outcome [2] | outcome [3] | outcome [5] | outcome [6] | Potency [12] | outcome [8] | Potency [10] | Potency [13] | Potency [16]

CCN[C@@H]1C[C@H](N)[C@@H](OC2OC(CN)=CCC2N)[C@H](O)[C@H]1O[C@H]1OC[C@](C)(O)[C@H](NC)[C@H]1O (stereo not given in full)
inactive: outcome [1] | outcome [2] | outcome [3] | outcome [4] | outcome [5] | outcome [6] | outcome [7] | outcome [8] | outcome [11] | Potency [16]

CCCCCCCCN1CCCC1=O
inactive: outcome [1] | outcome [2] | outcome [3] | outcome [5] | outcome [6] | outcome [7] | Potency [18] | Potency [12] | outcome [8] | Potency [10] | outcome [11] | Potency [16]

CCN[C@H]1C[C@H](C)S(=O)(=O)c2sc(S(N)(=O)=O)cc21
inactive: outcome [1] | outcome [2] | outcome [4] | outcome [5] | outcome [6] | outcome [7] | Potency [18] | Potency [12] | outcome [8] | Potency [9] | Potency [10] | Potency [13] | outcome [11] | Potency [16]

CC[N+](C)(CC)CCOC(=O)C1c2ccccc2Oc2ccccc21
inactive: outcome [1] | outcome [2] | outcome [3] | outcome [4] | outcome [5] | outcome [6] | outcome [8] | Potency [9] | Potency [13] | outcome [11] | Potency [16]

C[N+](C)(CCOc1ccccc1)Cc1cccs1
inactive: outcome [2] | outcome [19] | outcome [3] | outcome [4] | outcome [5] | outcome [6] | outcome [7] | Potency [18] | Potency [12] | outcome [8] | Potency [13] | outcome [11] | Potency [15]

CCCC(C)C(=O)OCC (stereo not given)
inactive: outcome [1] | outcome [2] | outcome [3] | outcome [4] | outcome [5] | outcome [6] | Potency [18] | Potency [12] | outcome [8] | Potency [9] | Potency [10] | Potency [13] | outcome [11]

CC1=CC(=O)[C@H]2C[C@@H]1C2(C)C
inactive: outcome [1] | outcome [2] | outcome [3] | outcome [5] | outcome [6] | outcome [7] | Potency [18] | Potency [12] | outcome [8] | Potency [9] | Potency [10] | Potency [13] | Potency [16]

CCN1CCOCC1
inactive: outcome [1] | outcome [2] | outcome [3] | outcome [4] | outcome [5] | outcome [6] | outcome [7] | outcome [8] | Potency [9] | Potency [10] | Potency [13] | outcome [11] | Potency [16]

CC(=O)NC(=O)c1ccccc1O
inactive: outcome [1] | outcome [2] | outcome [4] | outcome [5] | outcome [6] | outcome [7] | Potency [18] | Potency [12] | outcome [8] | Potency [9] | Potency [10] | Potency [13] | outcome [11] | Potency [16]

CC12CCC(C(=O)C1=O)C2(C)C (stereo not given)
inactive: outcome [1] | outcome [2] | outcome [3] | outcome [4] | outcome [5] | outcome [6] | outcome [7] | Potency [18] | Potency [12] | outcome [8] | Potency [9] | Potency [10] | Potency [13] | outcome [11] | Potency [16]

COc1cc(C)nc(-n2nc(C)cc2OC)n1
inactive: fluorescence, % of fluorescein [1] -0.0757% [at 18.6 µM] | fluorescence, % of fluorescent control [2] -0.0196% [at 18.6 µM] | activity change [19] -0.0111% [at 18.6 µM] | fluorescence, % of fluorescent control [5] -0.138% [at 18.6 µM] | fluorescence, % of fluorescein control [6] -0.0352% [at 18.6 µM] | fluorescence, % of fluorescent control [7] -0.112% [at 18.6 µM] | Potency [18] | Potency [12] | outcome [8] | outcome [11] | Potency [16]

CC(C)(C)c1ccc(-c2ccc(C(C)(C)C)cc2)cc1
inactive: outcome [1] | outcome [2] | outcome [3] | outcome [4] | outcome [5] | outcome [6] | outcome [7] | Potency [12] | outcome [8] | Potency [13] | Potency [20] | outcome [14] | Potency [15] | outcome [17]
